Screens deposited in PubChem by several laboratories.
This is a sample that favours compounds with a hit; in the whole collection about 1.5% have one here.
DAGLB inh – blocks human DAGLB lipase activity. HEK293T DAGLB membrane lysate, EnzChek fluorogenic substrate. 0.059% of 340,000 active. inhibition, % at 5.17 µM. AID 504411. Q8NCG7; in the data active means inhibition above about 34%;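 further: 0% = enzyme with vehicle and 100% = wells lacking enzyme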
ANO1 activ – activators or potentiators of mouse TMEM16A chloride channel | B-score at 10 µM | Q8BHY3 | 0.3% of 340,000 active | HEK293 TMEM16A/YFP-H148Q/I152L, iodide quench fluorescence; active compounds read low;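 active means fluorescence-ratio B-score plate-corrected deviation score at least 3 library SD below zero, with starting fluorescence score within 5 deviations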;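 further: channel opened by trigger with iodide after compound preincubation; score built on the fluorescence ratio of max minus min over baseline; more negative score means more quench and so TMEM16A activation or potentiation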
TMEM16A inh – blocks the mouse calcium-activated chloride channel TMEM16A | Q8BHY3 | HEK293 TMEM16A/YFP iodide influx fluorescence, ionomycin | normalized B-score (activity score, 25-100; higher = stronger inhibition) at 10 µM | 1.2% of 310,000 active | AID 588511;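 active means ratio plate-corrected score three or more library SD toward inhibition, starting fluorescence score within five deviations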;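 further: score derived from kinetic fluorescence span divided by baseline fluorescence per well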
ABCB6 inh 2 – blocks the human ABCB6 transporter | fluorescence ratio to DMSO, % at 10 µM | 0.19% of 360,000 active | K562-ABCB6 porphyrin accumulation, flow cytometry, 1 h; active compounds read low | Q9NP58 | AID 602162;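 active means fluorescence ratio to DMSO below 75%, the collection mean minus 3 SD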;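 further: signal is porphyrin accumulated inside mitochondria; 100% equals median channel fluorescence of DMSO control wells; lower ratio means ABCB6 inhibition with less porphyrin fluorescence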
Target sequence (Q9NP58 whole entry, looked up): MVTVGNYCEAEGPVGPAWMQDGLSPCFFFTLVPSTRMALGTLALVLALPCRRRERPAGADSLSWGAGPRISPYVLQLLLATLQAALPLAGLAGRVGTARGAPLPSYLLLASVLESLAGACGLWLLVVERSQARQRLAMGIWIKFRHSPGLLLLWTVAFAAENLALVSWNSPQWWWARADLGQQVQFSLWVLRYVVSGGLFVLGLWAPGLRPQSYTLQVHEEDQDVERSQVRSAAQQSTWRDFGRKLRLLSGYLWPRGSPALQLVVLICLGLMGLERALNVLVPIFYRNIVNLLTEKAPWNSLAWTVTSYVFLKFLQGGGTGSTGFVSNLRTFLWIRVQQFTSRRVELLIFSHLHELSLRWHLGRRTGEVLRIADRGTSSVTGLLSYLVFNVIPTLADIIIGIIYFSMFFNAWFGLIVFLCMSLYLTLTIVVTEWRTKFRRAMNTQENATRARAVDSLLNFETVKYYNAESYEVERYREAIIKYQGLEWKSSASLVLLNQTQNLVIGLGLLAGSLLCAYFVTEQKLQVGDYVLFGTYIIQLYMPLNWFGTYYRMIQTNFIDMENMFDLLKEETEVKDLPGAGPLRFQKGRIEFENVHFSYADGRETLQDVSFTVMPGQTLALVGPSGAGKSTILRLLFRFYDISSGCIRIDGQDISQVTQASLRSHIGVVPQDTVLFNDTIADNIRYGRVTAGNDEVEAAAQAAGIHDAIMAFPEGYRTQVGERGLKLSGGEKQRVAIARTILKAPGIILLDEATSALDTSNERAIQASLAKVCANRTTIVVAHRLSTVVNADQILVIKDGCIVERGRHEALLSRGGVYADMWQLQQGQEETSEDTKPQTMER
hiPSC survival – hiPSC single-cell survival enhancement; ATPlite luminescence; 100% = ROCK inhibitor wells, 0% = DMSO; survival enhancement, % at 20 µM; 0.044% of 360,000 active; in the data active means survival enhancement above about 18%;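 further: cells exposed to compounds for 16 hours before the ATP read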
TMEM16A reconf – re-confirmation of mouse TMEM16A chloride channel inhibitors; shares compounds with TMEM16A inh; 39% of 2,300 active; HEK293 TMEM16A/YFP-H148Q, iodide quench fluorescence; ionomycin added to raise cell calcium; inhibition, % at 10 µM;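 active means mean duplicate percent inhibition, scaled so buffer wells are 0 and the reference blocker 100, over three buffer SD above buffer mean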
TMEM16A Ca cntr – counter-screen for TMEM16A inhibitors: effect on calcium mobilization | calcium response (% of ionomycin), % at 10 µM | TMEM16A/YFP HEK293, Fluo4 calcium mobilization | shares compounds with TMEM16A inh | AID 652231 | 2% of 2,300 active;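 active means duplicate-averaged calcium signal over 20% of the ionomycin maximum, relative to buffer baseline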;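 further: each well's signal is peak minus trough fluorescence divided by its pre-addition baseline; 0% = buffer wells and 100% = ionomycin wells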
Parental YFP cnt – counter-screen for TMEM16A inhibitors: effect in parental YFP-HEK293 cells; shares compounds with TMEM16A inh; iodide YFP quench, ionomycin; YFP ratio F(max-min)/F0 at 10 µM; 2,300 tested, under 10 active;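 active means yellow fluorescent protein signal ratio exceeding the buffer control mean by over 5 SD of those controls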;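 further: ratio is mean of duplicate wells from kinetic YFP trace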
ClC-1 inh – blocks the rat ClC-1 voltage-dependent chloride channel; 2,300 tested, under 10 active; shares compounds with TMEM16A inh; CHO ClC-1-YFP, iodide influx fluorescence quench; iodide control reads 0, buffer control 100; ratio percent, % at 10 µM;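 active means duplicate-mean ratio percent above the mean of iodide-only control wells, which defines zero, plus 5 of their SD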;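 further: higher percent means stronger block of ClC-1 iodide influx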
Active calls of the source: *; i = inactive; · = no result shown.

SMILES	DAGLB inh	ANO1 activ	TMEM16A inh	ABCB6 inh 2	hiPSC survival	TMEM16A reconf	TMEM16A Ca cntr	Parental YFP cnt	ClC-1 inh
CCc1nn(C(C)C(=O)NCCN2CCN(c3cccc(C)c3C)CC2)c(=O)c2cc3occc3n12 (stereo unspecified)	3	i	i	92	-2	i	i	-1	2
Oc1ccccc1N=N/C(=N/Nc1ccccc1O)c1ccccc1	1	i	i	98	1	·	·	·	·
O=C(Oc1ccc2ccccc2c1)c1cncc(Br)c1	1	i	i	100	-2	·	·	·	·
Cc1cc(C(=O)N2CCCC(C)(C(=O)NS(=O)(=O)C3CC3)C2)n(C(C)(C)C)n1 (stereo unspecified)	·	·	·	109	0	·	·	·	·
c1ccc(N2CCN(c3ccccc3)C2c2cccnc2)cc1	-2	i	i	103	-2	·	·	·	·
COC(=O)c1cc(COc2ccc3oc(C)c(C(=O)OC)c3c2)c(C)o1	-9	i	100*	95	-1	i	i	-1.2	-11
CCNS(=O)(=O)c1ccc(NC(=O)Nc2cc(C)ccc2OC)cc1	-2	i	25*	93	0	i	i	-1.1	-6
Cc1cc(C)n(C(=O)c2ccc(S(=O)(=O)NCC3CCCO3)cc2)n1 (stereo unspecified)	1	i	i	94	-2	i	i	-1.2	-7
CCNC(=O)C1CC(=O)N(c2ccc(Br)cc2)C1 (stereo unspecified)	-1	i	i	100	-6	i	i	-0.97	-4
CCOc1ccc(S(=O)(=O)N2CCCC(C(=O)Nc3cccc(C)c3)C2)cc1 (stereo unspecified)	0	i	i	92	-1	·	·	·	·
CCOC(=O)CC(=O)CSc1nc2c(sc(=S)n2-c2ccc(C)c(C)c2)c(=O)[nH]1	21	·	25*	92	0	i	i	-1.1	-12
CCCOc1ccc(NC(=O)C2CC(=O)N3CCCN=C3S2)cc1 (stereo unspecified)	1	i	25*	91	-1	i	i	-1.1	-16
COCCN(C(=O)CCC(=O)Nc1nccs1)C(C(=O)NC(C)(C)C)c1ccc(F)cc1 (stereo unspecified)	-3	i	100*	95	0	i	i	-1.1	0
CC1CCN(C(=O)CSCC(=O)Nc2nc(-c3cccs3)cs2)CC1	3	i	100*	99	-1	i	i	-1	-16
CC(=O)Nc1ccc(S(=O)(=O)CCC#N)cc1	-3	i	i	99	3	i	i	-1.1	-18
O=C(COC(=O)Cc1c(Cl)cccc1Cl)Nc1ccccc1-c1ccccc1	-18	i	25*	95	-1	i	i	-1	-6
CCc1ccc(NSc2ccccc2[N+](=O)[O-])cc1	6	i	25*	95	-1	i	i	-1.2	-2
CC(Oc1ccccc1)C(=O)Nc1nnc(S(=O)(=O)Nc2ccccc2)s1 (stereo unspecified)	6	i	100*	100	6	i	i	-0.83	-10
NC(=O)COc1ccc(S(=O)(=O)N2CCCC2)cc1	0	·	·	93	0	·	·	·	·
Cc1sc2c(=O)n3c(nc2c1C(=O)NCCCN1CCOCC1)CCCCC3	-5	i	100*	94	3	i	i	-0.95	-10
Clc1ccc(Cn2cnc3ccccc32)cc1	2	i	100*	95	0	23%*	i	-0.81	-15
Cc1ccc(OCCSc2ncnc3nc[nH]c23)cc1	-3	i	25*	100	2	i	i	-1.1	-12
Cc1cccc(-c2nnc(NC(=O)c3ccc(N4C(=O)CCC4=O)cc3)s2)c1	10	i	i	101	-1	i	i	-0.86	-10
Cc1ccc(-c2nc(CSCC(=O)N3CCN(C(=O)c4ccco4)CC3)c(C)o2)cc1	-7	i	i	103	-1	·	·	·	·
Cc1c(NC(=O)CSc2ccc(Cl)cc2)cccc1-c1nc2ncccc2o1	-2	i	25*	96	-2	20%*	i	-0.9	-10
SMILES	DAGLB inh	ANO1 activ	TMEM16A inh	ABCB6 inh 2	hiPSC survival	TMEM16A reconf	TMEM16A Ca cntr	Parental YFP cnt	ClC-1 inh
COc1ccc(/C=C2\SC(N3CCCCC3)=NC2=O)cc1OC	1	i	i	112	0	·	·	·	·
Cc1ccc(S(=O)(=O)CC2CSc3nc4ccccc4n32)cc1 (stereo unspecified)	-1	i	25*	92	1	36%*	i	-1.1	-20
CCCCCCCCN1[C@@H](CC(=O)O)c2cc(C(F)(F)F)ccc2S1(=O)=O	11	i	i	98	-1	·	·	·	·
CCCCSc1nnc(-c2ccccc2)c2ccccc12	-13	i	100*	99	5	i	i	-1.1	-8
CCC1(C(=O)OC)NC(c2ccco2)C2C(=O)N(c3ccc(F)cc3)C(=O)C21 (stereo unspecified)	-2	i	i	101	2	·	·	·	·
CC(O)(c1cccc(F)c1)c1nc(-c2ccc3ccccc3c2)cs1 (stereo unspecified)	·	·	·	98	-1	·	·	·	·
COc1cccc(CNc2nc3ccccc3n2CCN2CCCCC2)c1OC	-1	i	25*	93	-1	i	i	-0.99	-16
Cc1c(OCC(=O)NCc2cccnc2)ccc2c3c(c(=O)oc12)CCCC3	1	i	i	101	0	·	·	·	·
NS(=O)(=O)CCCc1ccccc1	1	i	i	95	7	·	·	·	·
CCC1c2ccc(C)n2CCN1C(=O)Nc1ccccc1C(=O)OC (stereo unspecified)	-3	i	i	108	-2	i	i	-1.1	-14
Cc1cc(C)c(C#N)c(N2CCN(CCOc3ccc(Cl)cc3)CC2)n1	-21	i	25*	99	1	i	i	-1.1	-12
O=C(COc1ccc(Br)cc1)c1ccc2c(c1)CCCC2	-31	i	25*	92	-4	i	i	-0.92	-16
c1nc(NCC2CCCO2)c2[nH]cnc2n1 (stereo unspecified)	-1	i	25*	96	4	i	i	-1	-14
